± gives the standard deviation of the averaged measurements.
Tested on: lanierone-responsive B-neuron OSN class (ItypOR36)
Assay: net action potential response of lanierone B-neuron (blank-subtracted) (spikes/s (Hz)); higher = stronger excitation
Details: 10 µg on filter paper, neuron: B neuron (small spike amplitude)
Method: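 Single sensillum recordings from antennal olfactory sensilla of live adult Ips typographus. Each compound was 10 µg in paraffin oil, delivered as a 0.5 s puff. Net response = spikes in the first 0.5 s of response minus the 0.5 s pre-stimulus count, doubled to give Hz, with blank response subtracted. Values are for the small-spike lanierone-responsive B-neuron (putatively expressing ItypOR36), recorded in sensilla co-housing the A-neuron class; N = 1-4, averaged.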

[1] = co-localized A-neuron class: (4S)-cis-verbenol
[2] = co-localized A-neuron class: (5S,7S)-trans-conophthorin
[3] = co-localized A-neuron class: (+)-isopinocamphone
[4] = co-localized A-neuron class: (+)-trans-4-thujanol
[5] = co-localized A-neuron class: ipsdienol
[6] = co-localized A-neuron class: myrcene
[7] = co-localized A-neuron class: p-cymene

| SMILES | net action potential response [1] | net action potential response [2] | net action potential response [3] | net action potential response [4] | net action potential response [5] | net action potential response [6] | net action potential response [7] |
| --- | --- | --- | --- | --- | --- | --- | --- |
| Cc1ccc(C(C)C)cc1 [p-Cymene] | -3.33 ± 3.1 | 0.5 ± 2.5 | -2 ± 3.5 | -1.5 ± 4.4 | -1.33 ± 5 | 4 | -3.33 ± 5.8 |
| OCCc1ccccc1 [2-Phenylethanol] | -4 ± 2 | -3 ± 3.8 | 2 ± 3.5 | 1 ± 3.5 | -3.33 ± 11 | 2 | 6 ± 10 |
| CCCCCC=O [Hexanal] | 0.667 ± 3.1 | -0.667 ± 1.1 | -1.33 ± 9 | -3 ± 2.6 | -3.33 ± 4.2 | 2 | 3.33 ± 4.6 |
| CC(C)=CCC/C(C)=C/C=O [Citral (E/Z mix)] | -1.33 ± 4.6 | -3.33 ± 4.2 | 1.33 ± 4.2 | 2 ± 8.2 | -5.33 ± 7.6 | 0 | -0.667 ± 4.2 |
| C=C1CCC2CC1C2(C)C (stereo not drawn) [(-)-β-Pinene] | -0.667 ± 7.6 | 3.33 ± 3.1 | -3.33 ± 4.6 | -3 ± 4.2 | 0 ± 6 | -8 | 0 ± 7.2 |
| CC1=CCC(=C(C)C)CC1 [Terpinolene] | 4.67 ± 6.4 | 2 ± 2 | -4 ± 2 | -3 ± 3.8 | 2 ± 5.3 | -8 | 0.667 ± 2.3 |
